High-throughput results as filed in PubChem.
This is a sample that favours compounds with a hit; in the whole collection about 2% have one here.
EP2 antag – human EP2 receptor antagonists, primary screen, TR-FRET cAMP, C6 glioma cells; C6 glioma cells expressing human EP2; cells stimulated with saturating PGE2; 260,000 compounds, 0.52% hits; inhibition, % at 25 µM; Prostaglandin E2 receptor EP2 subtype (Homo sapiens), P43116;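 active means percent inhibition above 40 after rounding to a whole number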;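 further: rat C6 glioma host cells with rolipram phosphodiesterase inhibitor present; the protocol text gives 20 µM as final concentration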
EP2 modulator – EP2 receptor modulators, cAMP readout, primary screen, cell-based, HTRF cAMP, PGE2 stimulation; 260,000 compounds, 0.83% hits; induction, % at 25 µM; EP2-expressing cells, cAMP HTRF FRET, PGE2 co-stimulation; Prostaglandin E2 receptor EP2 subtype (Homo sapiens), P43116;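 active means compounds whose cAMP rise, as percent of the full-agonist control response, exceeds 60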;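 further: rat C6 glioma line stably carrying human EP2 under a CMV promoter; the protocol text gives 20 µM as final concentration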
CHT inh – inhibitors of human choline transporter CHT. CHT-expressing cells, membrane potential dye, choline response; active compounds read low. B-score at 10 µM. 310,000 compounds, 0.86% hits. AID 488975, 2010;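 active means B-score over 3 SD under the library average, and starting fluorescence ratio not unusually high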;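 further: choline stimulus applied at its EC90 after an EC20 pre-addition; B-score computed on integrated fluorescence ratio after choline addition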
Target sequence (Q9GZV3 whole entry, looked up): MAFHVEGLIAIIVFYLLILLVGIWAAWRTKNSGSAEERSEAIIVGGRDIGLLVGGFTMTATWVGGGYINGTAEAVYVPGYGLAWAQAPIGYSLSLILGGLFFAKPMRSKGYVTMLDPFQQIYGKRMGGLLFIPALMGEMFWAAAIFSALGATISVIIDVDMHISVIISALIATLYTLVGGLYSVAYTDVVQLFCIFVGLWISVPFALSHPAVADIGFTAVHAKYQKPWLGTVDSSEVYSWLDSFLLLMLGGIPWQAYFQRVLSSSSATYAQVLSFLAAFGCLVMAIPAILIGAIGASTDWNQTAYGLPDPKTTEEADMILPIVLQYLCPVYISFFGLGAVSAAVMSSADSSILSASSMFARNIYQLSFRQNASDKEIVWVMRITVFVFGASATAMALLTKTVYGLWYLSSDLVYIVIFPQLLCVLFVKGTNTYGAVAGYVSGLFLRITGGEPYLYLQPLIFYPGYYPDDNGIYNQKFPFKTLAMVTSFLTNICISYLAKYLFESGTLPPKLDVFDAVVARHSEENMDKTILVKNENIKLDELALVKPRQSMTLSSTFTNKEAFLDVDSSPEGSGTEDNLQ
CHT PAM – CHT positive allosteric modulators, primary screen, cell-based, membrane potential dye, choline EC20. High affinity choline transporter 1 (Homo sapiens), Q9GZV3. CHT-expressing cells; active compounds read high; LV-AA mutant CHT in HEK293 cells. B-score at 10 µM. 310,000 compounds, 0.49% hits. AID 488977, 2010;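 active means initial fluorescence not abnormally high and integrated response B-score, plate-corrected, over 3 SD above library mean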
CHT block conf – CHT inhibitors, confirmation, cell-based, membrane potential dye, duplicate; shares compounds with CHT inh; CHT-expressing cells, choline membrane potential dye; LV-to-AA substituted CHT, HEK293 cells; CHT activity remaining % of control (active compounds read low), % at 10 µM; 2,400 compounds, 70% hits;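 active means choline transporter activity left, mean of duplicates at 10 µM, below buffer-only control mean minus 3 SD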;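 further: depolarization triggered by choline at its EC90 following an EC20 pre-addition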
HEK293 MPD ctr – membrane potential effects in parental HEK293, counter-screen for CHT inhibitor project, cell-based, membrane potential dye; shares compounds with CHT inh; choline response; active = decrease or increase beyond buffer ±3SD; membrane potential ratio readout (active if shifted either direction beyond buffer ±3SD; no single direction) at 10 µM; 2,400 compounds, 4% hits; AID 493222, 2011;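 further: parental cells lack the transporter so any hit is non-specific; ratio is peak minus trough fluorescence over baseline after EC90 choline challenge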
Large screens that a line does not name were inactive (follow-up assays come after a bar, where shown).

O=C(Nc1ccccc1F)N1CCCC1c1nc(-c2ccncc2)n[nH]1 (stereo unspecified)	none (no result: CHT inh, CHT PAM)
Cc1ccc(S(=O)(=O)N2[C@@H](c3ccc(Cl)cc3)C(C(=O)O)=CC[C@H]2c2ccc(Cl)cc2)cc1	CHT inh -5.7 (no result: EP2 antag, EP2 modulator) | CHT block conf 62% | HEK293 MPD ctr inactive
C/C(=N\NS(=O)(=O)c1ccc(Cl)c([N+](=O)[O-])c1)c1cc2ccccc2o1	CHT inh -7.5 | CHT block conf 71% | HEK293 MPD ctr inactive
C=CCn1c(NCCN(CC)CC)nc2c1c(=O)[nH]c(=O)n2C	none (no result: CHT inh, CHT PAM)
CCN1CCN(c2ncnc3scc(-c4ccc(C)cc4)c23)CC1	CHT inh -9.88 (no result: EP2 antag, EP2 modulator) | CHT block conf 22.2% | HEK293 MPD ctr inactive
Cc1ccc(C(C)NC(=O)C2CCCC2)cc1C (stereo unspecified)	CHT inh -5.4 (no result: EP2 antag, EP2 modulator) | CHT block conf 44% | HEK293 MPD ctr inactive
COc1ccc(-c2csc3ncnc(NCCCO)c23)cc1	CHT inh -5.78 (no result: EP2 antag, EP2 modulator) | CHT block conf 59.5% | HEK293 MPD ctr inactive
CCCCOC(=O)c1ccc(NC(=O)c2cc(Cl)c(Cl)cc2C(=O)O)cc1	CHT inh -5.26 | CHT block conf 61.1% | HEK293 MPD ctr inactive
O=[N+]([O-])c1ccc(O)c(C2=NNC(c3ccccc3F)C2)c1 (stereo unspecified)	CHT inh -10 | CHT block conf 20% | HEK293 MPD ctr inactive
COc1ccnc(N2CCN(c3ccccc3)CC2)c1C#N	CHT inh -8.33 | CHT block conf inactive | HEK293 MPD ctr inactive
Cc1ccc(C(C(=O)NC(C)(C)C)N(C(=O)c2csnn2)c2ccccc2)o1 (stereo unspecified)	none (no result: CHT inh, CHT PAM)
COc1ccccc1NC(=O)CN1CCC(NC(=O)C2CCCCC2)CC1	none (no result: CHT inh, CHT PAM)
c1cc(CSSCc2ccncc2)ccn1	none (no result: CHT inh, CHT PAM)
O=C(CN1CCC(n2cnc3cccnc32)CC1)NCc1ccc(F)cc1	none (no result: CHT inh, CHT PAM)
Cn1ccnc1C1CCCCN1Cc1nc(-c2ccc3c(c2)OCO3)no1 (stereo unspecified)	none
O=C(COc1ccccc1Cl)Nc1ccc(N2CCN(C(=O)c3ccco3)CC2)cc1	none (no result: CHT inh, CHT PAM)
N#Cc1ccccc1NC(=O)c1cc2ccccc2o1	none (no result: CHT inh, CHT PAM)
O=C(CSc1ncnc2c1nnn2Cc1ccccc1)NC1CCCC1	none
COc1ccccc1NC(=O)c1nc(S(=O)(=O)Cc2ccccc2)ncc1Cl	none (no result: EP2 antag, EP2 modulator)
CC1=CC=CN2C1=NC(=O)CC2(C)C(=O)N(CC(=O)NC1CCCC1)Cc1ccc(Cl)cc1 (stereo unspecified)	none (no result: CHT inh, CHT PAM)
CCCCc1nc(NCCO)c(C#N)c2c1CCCC2	CHT inh -5.91 | CHT block conf inactive | HEK293 MPD ctr inactive
C=CCN1CCc2cc(OC)c(OC)cc2C1C (stereo unspecified)	none (no result: CHT inh, CHT PAM)
Cn1c(CNc2nc(-c3ccccc3)cs2)nnc1SCC(=O)Nc1cccc2ccccc12	none (no result: CHT inh, CHT PAM)
O=C1NC(c2cccnc2)/C(=C(/O)c2ccccc2)C1=O (stereo unspecified)	none (no result: CHT inh, CHT PAM)
Cc1nnc(NCc2cccc(Cl)c2)c2ccccc12	CHT inh -10 (no result: EP2 antag, EP2 modulator) | CHT block conf 20% | HEK293 MPD ctr inactive
COc1ccccc1C(=O)NNC(=S)Nc1ccccc1	none (no result: CHT inh, CHT PAM)
CCN(CC)CCNC(=O)c1ccc(N2CCCCC2)c(NS(=O)(=O)c2ccc(C)cc2)c1	CHT inh -5.6 | CHT block conf 49% | HEK293 MPD ctr 4
CCCn1c2ccccc2c2cnn(CC(=O)NCCCN3CCCC(C)C3)c(=O)c21 (stereo unspecified)	CHT inh -6.6 (no result: EP2 antag, EP2 modulator) | CHT block conf 26% | HEK293 MPD ctr inactive
C#CCNc1c(C)c(C)nc2ncnn12	CHT inh -5 | CHT block conf 23% | HEK293 MPD ctr inactive
O=Cc1ccccc1-n1cccn1	none
Nc1ncnc2c1nc(-c1ccccc1)n2[C@H]1O[C@@H](CO)[C@H](O)[C@H]1O	none (no result: CHT inh, CHT PAM)
Cc1nc2c(-c3ccccc3)c(C)nn2c(N2CCN(c3ncccn3)CC2)c1C	none (no result: EP2 antag, CHT inh, CHT PAM)
Cc1cccc(NCc2nc3ccccc3n2C)c1	none
O=[N+]([O-])c1cc(-c2nnc(Nc3ccccc3)c3ccccc23)ccc1N1CCOCC1	none
COc1cc2c(cc1OC)C(c1cccs1)N(C(=O)c1cccnc1)CC2 (stereo unspecified)	CHT inh -5.7 | CHT block conf inactive | HEK293 MPD ctr inactive
FC(F)(F)c1cccc(-c2nc(-c3ccncc3)no2)c1	none (no result: EP2 antag, EP2 modulator)
CCOc1ccc(N(CC(=O)NCc2ccc(OC)cc2)C(=O)c2csnn2)cc1	none (no result: CHT inh, CHT PAM)
O=[N+]([O-])c1ccc(O)c(/C=N/n2c(CO)nc3ccccc32)c1	none
COc1cccc(NC(=O)c2nc(S(C)(=O)=O)ncc2Cl)c1	CHT inh -6.8 (no result: EP2 antag, EP2 modulator) | CHT block conf 36% | HEK293 MPD ctr inactive
Cc1occc1C(=O)NNS(=O)(=O)c1ccc(Cl)cc1	CHT inh -5.4 | CHT block conf 27% | HEK293 MPD ctr inactive
COc1ccc(CN=C(Nc2ccccc2)SC2CC(=O)N(C)C2=O)cc1 (stereo unspecified)	CHT inh -5.5 | CHT block conf inactive | HEK293 MPD ctr inactive
O=[N+]([O-])c1cc(Br)c(O)c(/C=N/Nc2nnnn2-c2cccc3ccccc23)c1	CHT inh -9.24 | CHT block conf 33.2% | HEK293 MPD ctr inactive
O=[N+]([O-])c1ccc(O)c(/C=N/n2cnc3ccccc32)c1	CHT inh -5 | CHT block conf inactive | HEK293 MPD ctr inactive
CCNc1nc2c(c(=O)[nH]c(=O)n2C)n1Cc1cccc2ccccc12	none (no result: CHT inh, CHT PAM)
COC(=O)c1cc(C(=O)OC)cc(N2C(=O)CC(NNC(=O)c3ccc(C)cc3)C2=O)c1 (stereo unspecified)	CHT inh -5.36 | CHT block conf inactive | HEK293 MPD ctr inactive
Cc1cc(C)c(S(=O)(=O)/N=C2\C=C(Nc3ccc(C(=O)O)cc3)C(=O)c3ccccc32)c(C)c1	CHT inh -5.6 (no result: EP2 antag, EP2 modulator) | CHT block conf 25% | HEK293 MPD ctr inactive
Cc1ccc(C(=O)CSc2nnnn2-c2ccc3c(c2)OCCO3)cc1C	none (no result: CHT inh, CHT PAM)
COCCN1CCN(C(=O)c2ncoc2-c2ccccc2C(F)(F)F)CC1	none (no result: CHT inh, CHT PAM)
Cc1ccc(-c2cc(N)c(=O)n(CC(=O)NCc3ccco3)n2)o1	none (no result: CHT inh, CHT PAM)
Cc1ccc(S(=O)(=O)Oc2ccccc2/C=C2\SC(=O)NC2=O)cc1	CHT inh -5.6 | CHT block conf 49% | HEK293 MPD ctr inactive
